Data from PubChem BioAssay (Tox21).
Results filed as inconclusive are left out. Activity calls are given as the source filed them. Unless noted, the call rests on the fitted dose curve; in most records, active means well fitted curve in the direction sought with a large enough effect in the repeat runs; inconclusive means weak or mixed curves; inactive means no such curve, though single readings can be large; an effect the other way counts as inactive or inconclusive.

How the values were obtained:
[1] = qHTS assay to identify aromatase inhibitors - cell viability counter screen (AID 743084);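 further: cells stimulated with testosterone during compound exposure; nearly all actives have a fitted effect of over 55% in size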; further: potency means the concentration at half of the fitted maximal effect
[2] = molecular target: Aryl hydrocarbon receptor (Homo sapiens) (UniProt P35869); assay: qHTS assay to identify small molecule that activate the aryl hydrocarbon receptor (AhR) signaling pathway (AID 743085); further: nearly all actives have a fitted effect of over 15% in size; further: potency means the concentration at half of the fitted maximal effect;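 on activation: HG2L7.5c1 human HepG2 liver cells with stably integrated DRE-driven firefly reporter; series mostly up to about 70 µM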
Chain of Aryl hydrocarbon receptor (Homo sapiens) (P35869 whole entry, looked up): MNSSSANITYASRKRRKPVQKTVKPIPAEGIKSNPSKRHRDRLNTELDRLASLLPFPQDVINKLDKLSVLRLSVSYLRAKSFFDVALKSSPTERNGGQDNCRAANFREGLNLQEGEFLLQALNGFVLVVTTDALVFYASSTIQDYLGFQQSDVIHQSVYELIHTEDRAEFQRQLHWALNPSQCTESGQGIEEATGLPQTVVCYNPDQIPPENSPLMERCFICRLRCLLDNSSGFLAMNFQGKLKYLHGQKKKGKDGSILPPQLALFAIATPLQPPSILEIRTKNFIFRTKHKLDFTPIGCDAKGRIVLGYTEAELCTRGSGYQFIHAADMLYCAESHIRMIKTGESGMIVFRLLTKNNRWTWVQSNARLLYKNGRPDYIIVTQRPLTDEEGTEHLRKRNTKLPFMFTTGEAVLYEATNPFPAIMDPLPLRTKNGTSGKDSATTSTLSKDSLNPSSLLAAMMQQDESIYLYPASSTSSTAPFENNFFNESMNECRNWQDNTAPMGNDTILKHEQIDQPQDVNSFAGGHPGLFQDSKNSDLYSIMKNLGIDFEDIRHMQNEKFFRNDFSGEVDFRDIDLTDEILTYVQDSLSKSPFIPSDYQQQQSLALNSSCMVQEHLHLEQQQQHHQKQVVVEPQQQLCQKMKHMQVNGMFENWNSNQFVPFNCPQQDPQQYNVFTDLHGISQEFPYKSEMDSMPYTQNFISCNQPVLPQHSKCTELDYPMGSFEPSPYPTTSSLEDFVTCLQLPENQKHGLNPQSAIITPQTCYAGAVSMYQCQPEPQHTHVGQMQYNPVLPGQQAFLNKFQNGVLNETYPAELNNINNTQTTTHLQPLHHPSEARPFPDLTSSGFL
Procedure, shortened: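 Measured in HG2L7.5c1 cells: CellTiter-Fluor signal (30 min incubation, 37C) for viability, then luciferase luminescence (30 min, room temperature). Compound contact time was 24 h at 37C, following a 5 h pre-incubation.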

[3] = qHTS assay to identify small molecule that activate the aryl hydrocarbon receptor (AhR) signaling pathway - cell viability counter screen (AID 743086); further: nearly all actives have a fitted effect of over 45% in size; further: potency means the concentration at half of the fitted maximal effect;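 on viability change, negative = cytotoxic: HepG2 liver cells carrying the AhR DRE luciferase reporter; series mostly up to about 70 µM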
Procedure, shortened: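 Cytotoxicity counter screen: CellTiter-Fluor signal (30 min, 37 C) in 4000 HepG2 cells/well carrying the DRE-luciferase reporter, following 24 h compound exposure at 37 C.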

[4] = molecular target: Peroxisome proliferator-activated receptor gamma (Homo sapiens) (UniProt P37231); assay: qHTS assay to identify small molecule agonists of the peroxisome proliferator-activated receptor gamma (PPARg) signaling pathway (AID 743094; active means well fitted activation curve with a large enough effect in the signal ratio in the repeat runs, not every such curve was filed as active; the % refers to the signal ratio)
Chain of Peroxisome proliferator-activated receptor gamma (Homo sapiens) (P37231 whole entry, looked up): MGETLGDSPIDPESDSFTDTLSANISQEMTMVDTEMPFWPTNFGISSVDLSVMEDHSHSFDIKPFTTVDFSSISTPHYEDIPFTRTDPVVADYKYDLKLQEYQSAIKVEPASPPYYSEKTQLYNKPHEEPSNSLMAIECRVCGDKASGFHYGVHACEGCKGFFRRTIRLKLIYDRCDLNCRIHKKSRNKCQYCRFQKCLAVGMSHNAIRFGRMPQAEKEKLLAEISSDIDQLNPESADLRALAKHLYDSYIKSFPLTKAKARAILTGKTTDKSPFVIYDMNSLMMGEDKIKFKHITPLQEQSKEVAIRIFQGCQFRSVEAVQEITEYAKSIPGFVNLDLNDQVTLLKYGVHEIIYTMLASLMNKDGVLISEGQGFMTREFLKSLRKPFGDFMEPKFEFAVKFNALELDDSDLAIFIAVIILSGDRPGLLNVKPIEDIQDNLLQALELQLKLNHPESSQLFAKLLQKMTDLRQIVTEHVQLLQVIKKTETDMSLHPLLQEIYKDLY
Procedure, shortened: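 GeneBLAzer PPARg UAS-bla HEK293H cells carrying a stably integrated beta-lactamase reporter were pre-incubated 5 h at 37C, then exposed to compounds in DMSO for 17 h at 37C; LiveBLAzer B/G FRET substrate was added for 1 h at room temperature and fluorescence read.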

[5] = molecular target: Peroxisome proliferator-activated receptor gamma (Homo sapiens) (UniProt P37231); assay: qHTS assay to identify small molecule antagonists of the peroxisome proliferator-activated receptor gamma (PPARg) signaling pathway (AID 743191; calls by dose curve; further: series mostly up to about 63 µM; nearly all actives have a fitted effect of over 30% in size)
Procedure, shortened: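 Beta-lactamase reporter under UAS control in HEK293H PPARg-bla cells; compound treatment 17 h at 37C. Read-out: fluorescence intensity after 1 h room-temperature incubation with LiveBLAzer B/G FRET substrate.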

[6] = qHTS assay to identify small molecule antagonists of the peroxisome proliferator-activated receptor gamma (PPARg) signaling pathway - cell viability counter screen (AID 743194); further: nearly all actives have a fitted effect of over 55% in size
Procedure, shortened: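 Viability was measured as CellTiter-Glo luminescence in GeneBLAzer PPARg UAS-bla HEK293H cells. These cells had been exposed 17 h at 37 C to compounds together with rosiglitazone at 50 nM final, with the beta-lactamase readout taken in the same wells.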

[7] = qHTS assay for small molecule agonists of the antioxidant response element (ARE) signaling pathway (AID 743202; active means well fitted activation curve with a large enough effect in the signal ratio in the repeat runs, not every such curve was filed as active; the % refers to the signal ratio; further: potency means the concentration at half of the fitted maximal effect)
Procedure, shortened: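 Quantitative high-throughput format in HepG2 cells bearing an integrated ARE-beta-lactamase reporter. Compound exposure lasted 16 h at 37 C, and fluorescence was read 2 h after adding LiveBLAzer B/G substrate at room temperature.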

[8] = qHTS assay for small molecule agonists of the antioxidant response element (ARE) signaling pathway - cell viability counter screen (AID 743203; calls by dose curve; further: nearly all actives have a fitted effect of over 55% in size)
Procedure, shortened: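 CellSensor ARE-bla HepG2 cells, 2,000 per well, rested 5 hrs at 37C/5% CO2, then exposed to compound in DMSO for 16 hrs; viability read as CellTiter-Glo luminescence after 30 min at room temperature, in the reporter wells.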

[9] = qHTS assay for small molecule activators of the heat shock response signaling pathway - cell viability counter screen (AID 743209); further: nearly all actives have a fitted effect of over 50% in size
Procedure, shortened: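 CellSensor HSE-bla HeLa cells, plated overnight at 37 C/5% CO2, were exposed to compounds in DMSO for 5 h at 37 C. Viability was then read in the same wells by CellTiter-Glo luminescence after 30 min at room temperature.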

[10] = qHTS assay for small molecule activators of the heat shock response signaling pathway (AID 743210; active means well fitted activation curve with a large enough effect in the signal ratio in the repeat runs, with a control signal flat, not every such curve was filed as active; the % refers to the signal ratio;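 further: HeLa cells with beta-lactamase reporter driven by heat shock elements; series mostly up to about 63 µM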)
Procedure, shortened: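 HeLa HSE-bla cells, overnight plating; cpd in DMSO 5 h, 37 C; LiveBLAzer B/G FRET substrate 2.5 h RT; fluorescence intensity read.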
On the % scale 0 is the no-effect control and ±100 the full control effect.

c1ccc2nccnc2c1
inactive: Potency [1] | Potency [2] | Potency [3] | outcome [4] | Potency [5] | outcome [6] | Potency [7] | outcome [8] | outcome [9] | outcome [10]

Cc1ccc2c(c1)OCC(=O)CO2
inactive: Potency [1] | Potency [2] | Potency [3] | outcome [4] | Potency [5] | outcome [6] | Potency [7] | outcome [8] | outcome [9]

CC(=O)Nc1ccc(S(=O)(=O)Cl)cc1
inactive: Potency [1] | Potency [2] | Potency [3] | outcome [4] | Potency [5] | outcome [6] | Potency [7] | outcome [8] | outcome [9]

CC(=O)CCCCn1c(=O)c2c(ncn2C)n(C)c1=O
inactive: Potency [1] | Potency [2] | Potency [3] | outcome [4] | Potency [5] | outcome [6] | Potency [7] | outcome [8] | outcome [9] | outcome [10]

C[C@@H](Oc1ccc(CNC(=O)c2cccnc2Oc2ccc3c(c2)OCO3)c(F)c1)C(=O)O
inactive: Potency [1] | Potency [2] | Potency [3] | outcome [4] | Potency [5] | outcome [6] | Potency [7] | outcome [8] | outcome [9] | outcome [10]

O=S(=O)(O)c1cc(O)c2ccc(Nc3ccccc3)cc2c1
inactive: Potency [1] | Potency [2] | Potency [3] | outcome [4] | Potency [5] | outcome [6] | Potency [7] | outcome [8] | outcome [9] | outcome [10]

Cc1nc2n(c(=O)c1CCN1CCC(c3noc4cc(F)ccc34)CC1)CCC[C@H]2O
inactive: Potency [1] | Potency [2] | Potency [3] | outcome [4] | Potency [5] | outcome [6] | Potency [7] | outcome [8] | outcome [9] | outcome [10]

COP(=O)(OC)OC(c1ccc(Cl)cc1)P(=O)(OC)OC (stereo not drawn)
inactive: Potency [1] | Potency [2] | Potency [3] | outcome [4] | Potency [5] | outcome [6] | Potency [7] | outcome [8] | outcome [9]

Cc1cccc(C)c1NC(=O)c1ccccc1C(=O)O
inactive: Potency [1] | Potency [2] | Potency [3] | outcome [4] | Potency [5] | outcome [6] | Potency [7] | outcome [8] | outcome [9] | outcome [10]

CC(=O)NCCCCCC(=O)O
inactive: Potency [1] | Potency [2] | Potency [3] | outcome [4] | Potency [5] | outcome [6] | Potency [7] | outcome [8] | outcome [9] | outcome [10]

CC(=O)c1ccc2c(c1)Cc1ccccc1-2
active: Potency [2] 54.5 µM | Potency [7] 7.7 µM
inactive: Potency [1] | Potency [3] | outcome [4] | Potency [5] | outcome [6] | outcome [8] | outcome [9] | outcome [10]

CCCC(=O)C(C)=O
inactive: Potency [1] | Potency [2] | Potency [3] | outcome [4] | Potency [5] | outcome [6] | Potency [7] | outcome [8] | outcome [9] | outcome [10]

C[Si](C)=O
inactive: activity change, negative = cytotoxicity [1] -1.09% [at 8.47 µM] | activation [2] -0.45% [at 8.47 µM] | viability change, negative = cytotoxic [3] -0.537% [at 8.47 µM] | activation [4] -3.83% [at 7.08 µM] | ratio activity, negative = inhibition [5] 8.93% [at 5.95 µM] | activity change, negative = cytotoxicity [6] 17.1% [at 5.95 µM] | activation [7] -4.69% [at 8.36 µM] | viability change, negative = cytotoxic [8] -8.17% [at 8.36 µM] | activity change, negative = cytotoxicity [9] 6.74% [at 5.95 µM] | activation [10] -1.34% [at 5.95 µM]

Nc1ccc([N+](=O)[O-])c(N)c1
active: Potency [1] 33.5 µM | Potency [3] 33.5 µM
inactive: Potency [2] | outcome [4] | Potency [5] | outcome [6] | Potency [7] | outcome [8] | outcome [9] | outcome [10]

CCCCC(CC)COCCO (stereo not drawn)
inactive: Potency [1] | Potency [2] | Potency [3] | outcome [4] | Potency [5] | outcome [6] | Potency [7] | outcome [8] | outcome [9]

CCc1ccc(C=O)cc1
inactive: Potency [1] | Potency [2] | Potency [3] | outcome [4] | Potency [5] | outcome [6] | Potency [7] | outcome [8] | outcome [9]

CCN(C)C(=O)Oc1cccc([C@H](C)N(C)C)c1
inactive: Potency [1] | Potency [2] | Potency [3] | outcome [4] | Potency [5] | outcome [6] | Potency [7] | outcome [8] | outcome [9]

COc1cc(C(=S)N2CCOCC2)cc(OC)c1OC
inactive: Potency [1] | Potency [2] | Potency [3] | outcome [4] | Potency [5] | outcome [6] | Potency [7] | outcome [8] | outcome [9] | outcome [10]

CC1COc2ccccc2N1 (stereo not drawn)
inactive: Potency [1] | Potency [3] | outcome [4] | Potency [5] | outcome [6] | Potency [7] | outcome [8] | outcome [9]
active: Potency [2] 0.969 µM

COc1nccnc1NS(=O)(=O)c1ccc(N)cc1
inactive: Potency [1] | Potency [2] | Potency [3] | outcome [4] | Potency [5] | outcome [6] | Potency [7] | outcome [8] | outcome [9] | outcome [10]

CNC(=O)[C@H]1O[C@@H](n2cnc3c(NCc4cc(Cl)ccc4OCc4cc(C)no4)ncnc32)[C@H](O)[C@@H]1N
inactive: Potency [1] | Potency [2] | Potency [3] | outcome [4] | Potency [5] | outcome [6] | Potency [7] | outcome [8] | outcome [9] | outcome [10]

CCCCCCCCCC(C)=O
inactive: Potency [1] | Potency [2] | Potency [3] | outcome [4] | Potency [5] | outcome [6] | Potency [7] | outcome [8] | outcome [9] | outcome [10]

O=C1O[C@@H]2[C@@H](O)[C@H](O)O[C@@H]2[C@H]1O
inactive: Potency [1] | Potency [2] | Potency [3] | outcome [4] | Potency [5] | outcome [6] | Potency [7] | outcome [8] | outcome [9] | outcome [10]

COC(=O)CCc1ccc(OCC(O)CNC(C)C)cc1 (stereo not drawn)
inactive: Potency [1] | Potency [2] | Potency [3] | outcome [4] | Potency [5] | outcome [6] | Potency [7] | outcome [8] | outcome [9] | outcome [10]
